# Reference: publication PMC11062922 (Nature Chemical Biology, 2023)
# Read-outs that look alike come from different tables or passages of the source.
# Legend:
# RET = conditions: read-out: apparent Kd, n = 1
# RPS6KA4 = conditions: read-out: apparent Kd, n = 1
# [1] = compound concentrations:100 nM and 1000 nM (sheet 'Lestaurtinib' of Supplementary Table 1),run:Lestaurtinib_02438_R1,Plate:MR008
# [2] = compound concentrations:100 nM and 1000 nM (sheet 'Lestaurtinib' of Supplementary Table 1),run:Lestaurtinib_02438_R3,Plate:MR008
# [3] = compound concentrations:100 nM and 1000 nM (sheet 'Lestaurtinib' of Supplementary Table 1),run:Lestaurtinib_02443_R1,Plate:MR009
# [4] = compound concentrations:100 nM and 1000 nM (sheet 'Lestaurtinib' of Supplementary Table 1),run:Lestaurtinib_02473_R3,Plate:MR010
# [5] = compound concentrations:100 nM and 1000 nM (sheet 'Lestaurtinib' of Supplementary Table 1),run:Lestaurtinib_02482_R3,Plate:MR011
# [6] = compound concentrations:100 nM and 1000 nM (sheet 'Lestaurtinib' of Supplementary Table 1),run:Lestaurtinib_02487_R2,Plate:MR012
# [7] = compound concentrations:100 nM and 1000 nM (sheet 'Lestaurtinib' of Supplementary Table 1),run:Lestaurtinib_02487_R3,Plate:MR012
# [8] = compound concentrations:100 nM and 1000 nM (sheet 'Lestaurtinib' of Supplementary Table 1),run:Lestaurtinib_02496_R1,Plate:MR013
# [9] = compound concentrations:100 nM and 1000 nM (sheet 'Lestaurtinib' of Supplementary Table 1),run:Lestaurtinib_02566_R1,Plate:MR014
# [10] = compound concentrations:100 nM and 1000 nM (sheet 'Lestaurtinib' of Supplementary Table 1),run:Lestaurtinib_02577_R1,Plate:MR016
# [11] = compound concentrations:100 nM and 1000 nM (sheet 'Lestaurtinib' of Supplementary Table 1),run:Lestaurtinib_02584_R3,Plate:MR017
# [12] = compound concentrations:100 nM and 1000 nM (sheet 'Lestaurtinib' of Supplementary Table 1),run:Lestaurtinib_02601_R2,Plate:MR018
substance,measurement,setting,value
Lestaurtinib,potency estimated from few doses,"RET; compound concentrations:100 nM and 1000 nM (sheet 'Lestaurtinib' of Supplementary Table 1),run:Lestaurtinib_02437_R2,Plate:MR007",146 nM
same,potency estimated from few doses,"RET; compound concentrations:100 nM and 1000 nM (sheet 'Lestaurtinib' of Supplementary Table 1),run:Lestaurtinib_02437_R3,Plate:MR007",23.5 nM
same,potency estimated from few doses,RET; [1],279 nM
same,potency estimated from few doses,"RET; compound concentrations:100 nM and 1000 nM (sheet 'Lestaurtinib' of Supplementary Table 1),run:Lestaurtinib_02438_R2,Plate:MR008",286 nM
same,potency estimated from few doses,RET; [2],304 nM
same,potency estimated from few doses,RET; [3],248 nM
same,potency estimated from few doses,"RET; compound concentrations:100 nM and 1000 nM (sheet 'Lestaurtinib' of Supplementary Table 1),run:Lestaurtinib_02443_R3,Plate:MR009",140 nM
same,potency estimated from few doses,"RET; compound concentrations:100 nM and 1000 nM (sheet 'Lestaurtinib' of Supplementary Table 1),run:Lestaurtinib_02473_R2,Plate:MR010",244 nM
same,potency estimated from few doses,RET; [4],60 nM
same,potency estimated from few doses,"RET; compound concentrations:100 nM and 1000 nM (sheet 'Lestaurtinib' of Supplementary Table 1),run:Lestaurtinib_02482_R1,Plate:MR011",239 nM
same,potency estimated from few doses,RET; [5],209 nM
same,potency estimated from few doses,RET; [6],140 nM
same,potency estimated from few doses,RET; [7],213 nM
same,potency estimated from few doses,RET; [8],219 nM
same,potency estimated from few doses,"RET; compound concentrations:100 nM and 1000 nM (sheet 'Lestaurtinib' of Supplementary Table 1),run:Lestaurtinib_02496_R3,Plate:MR013",141 nM
same,potency estimated from few doses,RET; [9],277 nM
same,potency estimated from few doses,"RET; compound concentrations:100 nM and 1000 nM (sheet 'Lestaurtinib' of Supplementary Table 1),run:Lestaurtinib_02566_R3,Plate:MR014",244 nM
same,potency estimated from few doses,"RET; compound concentrations:100 nM and 1000 nM (sheet 'Lestaurtinib' of Supplementary Table 1),run:Lestaurtinib_02572_R3,Plate:MR015",307 nM
same,potency estimated from few doses,RET; [10],242 nM
same,potency estimated from few doses,"RET; compound concentrations:100 nM and 1000 nM (sheet 'Lestaurtinib' of Supplementary Table 1),run:Lestaurtinib_02577_R2,Plate:MR016",142 nM
same,potency estimated from few doses,"RET; compound concentrations:100 nM and 1000 nM (sheet 'Lestaurtinib' of Supplementary Table 1),run:Lestaurtinib_02577_R3,Plate:MR016",218 nM
same,potency estimated from few doses,RET; [11],142 nM
same,potency estimated from few doses,RET; [12],235 nM
same,potency estimated from few doses,"RET; compound concentrations:100 nM and 1000 nM (sheet 'Lestaurtinib' of Supplementary Table 1),run:Lestaurtinib_02601_R3,Plate:MR018",62.4 nM
same,potency estimated from few doses,"RET; compound concentrations:100 nM and 1000 nM (sheet 'Lestaurtinib' of Supplementary Table 1),run:Lestaurtinib_02606_R1,Plate:MR019",211 nM
same,potency estimated from few doses,"RET; compound concentrations:100 nM and 1000 nM (sheet 'Lestaurtinib' of Supplementary Table 1),run:Lestaurtinib_02624_R1,Plate:MR020",141 nM
same,potency estimated from few doses,"RET; compound concentrations:100 nM and 1000 nM (sheet 'Lestaurtinib' of Supplementary Table 1),run:Lestaurtinib_02624_R3,Plate:MR020",229 nM
same,potency estimated from few doses,"RET; compound concentrations:100 nM and 1000 nM (sheet 'Lestaurtinib' of Supplementary Table 1),run:Lestaurtinib_02724_R1,Plate:MR021",275 nM
same,potency estimated from few doses,"RET; compound concentrations:100 nM and 1000 nM (sheet 'Lestaurtinib' of Supplementary Table 1),run:Lestaurtinib_02724_R2,Plate:MR021",268 nM
same,potency estimated from few doses,"RET; compound concentrations:100 nM and 1000 nM (sheet 'Lestaurtinib' of Supplementary Table 1),run:Lestaurtinib_02724_R3,Plate:MR021",153 nM
same,potency estimated from few doses,"RET; compound concentrations:100 nM and 1000 nM (sheet 'Lestaurtinib' of Supplementary Table 1),run:Lestaurtinib_02741_R1,Plate:MR023",279 nM
same,potency estimated from few doses,"RET; compound concentrations:100 nM and 1000 nM (sheet 'Lestaurtinib' of Supplementary Table 1),run:Lestaurtinib_02741_R2,Plate:MR023",279 nM
same,potency estimated from few doses,"RET; compound concentrations:100 nM and 1000 nM (sheet 'Lestaurtinib' of Supplementary Table 1),run:Lestaurtinib_02741_R3,Plate:MR023",315 nM
same,potency estimated from few doses,"RET; compound concentrations:100 nM and 1000 nM (sheet 'Lestaurtinib' of Supplementary Table 1),run:Lestaurtinib_02748_R1,Plate:MR024",135 nM
same,potency estimated from few doses,"RET; compound concentrations:100 nM and 1000 nM (sheet 'Lestaurtinib' of Supplementary Table 1),run:Lestaurtinib_02748_R2,Plate:MR024",269 nM
same,potency estimated from few doses,"RET; compound concentrations:100 nM and 1000 nM (sheet 'Lestaurtinib' of Supplementary Table 1),run:Lestaurtinib_02765_R1,Plate:MR026",320 nM
same,potency estimated from few doses,"RET; compound concentrations:100 nM and 1000 nM (sheet 'Lestaurtinib' of Supplementary Table 1),run:Lestaurtinib_02765_R3,Plate:MR026",323 nM
same,potency estimated from few doses,"RET; compound concentrations:100 nM and 1000 nM (sheet 'Lestaurtinib' of Supplementary Table 1),run:Lestaurtinib_02766_R3,Plate:MR027",258 nM
same,potency estimated from few doses,"RET; compound concentrations:100 nM and 1000 nM (sheet 'Lestaurtinib' of Supplementary Table 1),run:Lestaurtinib_02768_R3,Plate:MR028",135 nM
same,potency estimated from few doses,"RET; compound concentrations:100 nM and 1000 nM (sheet 'Lestaurtinib' of Supplementary Table 1),run:Lestaurtinib_02795_R2,Plate:MR022",286 nM
same,potency estimated from few doses,"RET; compound concentrations:100 nM and 1000 nM (sheet 'Lestaurtinib' of Supplementary Table 1),run:Lestaurtinib_02795_R3,Plate:MR022",300 nM
same,potency estimated from few doses,"RET; compound concentrations:100 nM and 1000 nM (sheet 'Lestaurtinib' of Supplementary Table 1),run:Lestaurtinib_02802_R1,Plate:MR029",137 nM
same,potency estimated from few doses,"RET; compound concentrations:100 nM and 1000 nM (sheet 'Lestaurtinib' of Supplementary Table 1),run:Lestaurtinib_02802_R3,Plate:MR029",34.2 nM
same,potency estimated from few doses,"RET; compound concentrations:100 nM and 1000 nM (sheet 'Lestaurtinib' of Supplementary Table 1),run:Lestaurtinib_03252_R1,Plate:MR032",253 nM
same,potency estimated from few doses,"RET; compound concentrations:100 nM and 1000 nM (sheet 'Lestaurtinib' of Supplementary Table 1),run:Lestaurtinib_03260_R3,Plate:MR033",277 nM
same,potency estimated from few doses,"RPS6KA4; compound concentrations:100 nM and 1000 nM (sheet 'Lestaurtinib' of Supplementary Table 1),run:Lestaurtinib_02339_R2,Plate:MR001",873 nM
same,potency estimated from few doses,"RPS6KA4; compound concentrations:100 nM and 1000 nM (sheet 'Lestaurtinib' of Supplementary Table 1),run:Lestaurtinib_02339_R3,Plate:MR001",1210 nM
same,potency estimated from few doses,"RPS6KA4; compound concentrations:100 nM and 1000 nM (sheet 'Lestaurtinib' of Supplementary Table 1),run:Lestaurtinib_02364_R2,Plate:MR002",886 nM
same,potency estimated from few doses,"RPS6KA4; compound concentrations:100 nM and 1000 nM (sheet 'Lestaurtinib' of Supplementary Table 1),run:Lestaurtinib_02367_R1,Plate:MR003",1240 nM
same,potency estimated from few doses,"RPS6KA4; compound concentrations:100 nM and 1000 nM (sheet 'Lestaurtinib' of Supplementary Table 1),run:Lestaurtinib_02367_R2,Plate:MR003",1330 nM
same,potency estimated from few doses,"RPS6KA4; compound concentrations:100 nM and 1000 nM (sheet 'Lestaurtinib' of Supplementary Table 1),run:Lestaurtinib_02367_R3,Plate:MR003",989 nM
same,potency estimated from few doses,"RPS6KA4; compound concentrations:100 nM and 1000 nM (sheet 'Lestaurtinib' of Supplementary Table 1),run:Lestaurtinib_02381_R1,Plate:MR004",884 nM
same,potency estimated from few doses,"RPS6KA4; compound concentrations:100 nM and 1000 nM (sheet 'Lestaurtinib' of Supplementary Table 1),run:Lestaurtinib_02407_R1,Plate:MR005",1340 nM
same,potency estimated from few doses,"RPS6KA4; compound concentrations:100 nM and 1000 nM (sheet 'Lestaurtinib' of Supplementary Table 1),run:Lestaurtinib_02407_R2,Plate:MR005",1630 nM
same,potency estimated from few doses,"RPS6KA4; compound concentrations:100 nM and 1000 nM (sheet 'Lestaurtinib' of Supplementary Table 1),run:Lestaurtinib_02422_R1,Plate:MR006",975 nM
same,potency estimated from few doses,"RPS6KA4; compound concentrations:100 nM and 1000 nM (sheet 'Lestaurtinib' of Supplementary Table 1),run:Lestaurtinib_02437_R1,Plate:MR007",1320 nM
same,potency estimated from few doses,RPS6KA4; [1],769 nM
same,potency estimated from few doses,RPS6KA4; [2],1350 nM
same,potency estimated from few doses,RPS6KA4; [3],864 nM
same,potency estimated from few doses,RPS6KA4; [4],1240 nM
same,potency estimated from few doses,"RPS6KA4; compound concentrations:100 nM and 1000 nM (sheet 'Lestaurtinib' of Supplementary Table 1),run:Lestaurtinib_02482_R2,Plate:MR011",1340 nM
same,potency estimated from few doses,RPS6KA4; [5],924 nM
same,potency estimated from few doses,"RPS6KA4; compound concentrations:100 nM and 1000 nM (sheet 'Lestaurtinib' of Supplementary Table 1),run:Lestaurtinib_02487_R1,Plate:MR012",680 nM
same,potency estimated from few doses,RPS6KA4; [6],745 nM
same,potency estimated from few doses,RPS6KA4; [7],950 nM
same,potency estimated from few doses,RPS6KA4; [8],877 nM
same,potency estimated from few doses,"RPS6KA4; compound concentrations:100 nM and 1000 nM (sheet 'Lestaurtinib' of Supplementary Table 1),run:Lestaurtinib_02496_R2,Plate:MR013",822 nM
same,potency estimated from few doses,RPS6KA4; [9],1360 nM
same,potency estimated from few doses,"RPS6KA4; compound concentrations:100 nM and 1000 nM (sheet 'Lestaurtinib' of Supplementary Table 1),run:Lestaurtinib_02566_R2,Plate:MR014",971 nM
same,potency estimated from few doses,"RPS6KA4; compound concentrations:100 nM and 1000 nM (sheet 'Lestaurtinib' of Supplementary Table 1),run:Lestaurtinib_02572_R2,Plate:MR015",1240 nM
same,potency estimated from few doses,RPS6KA4; [10],1370 nM
same,potency estimated from few doses,RPS6KA4; [11],1210 nM
same,potency estimated from few doses,RPS6KA4; [12],1330 nM
